# Results reported in PMC8384837, “Expanding the binding specificity for RNA recognition by a PUF domain”.
# Key:
# Assay in all cases: yeast three-hybrid, YBZ-1, SC-Leu-His + 0.5 mM 3-AT, 4 days
# Conditions in all cases: tags: N-Gal4 AD-HA kept; label: inside an RPR1-promoter hybrid RNA with tandem MS2 sites; ssRNA
# [1] = target: PUM1 PUF domain R3-PWG (Homo sapiens, UniProt Q14671 828-1176, C935P;R936W;Q939G)
# In short: (§1)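 The interaction score is the logarithmic change in variant frequency from input to selection. It uses log2, with a pseudocount of 1 for absent variants, and frequencies came from PCR-amplified, Illumina-sequenced repeat regions. The libraries were Pumilio-1 PUF domains randomized at the three base-contacting residues per repeat, co-expressed with matching RNA elements in strain YBZ-1 (LexA–MS2 coat fusion, HIS3 reporter). Plating lasted four days on SC-Leu (input) or SC-Leu-His + 0.5 mM 3-AT (selection).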
# [2] = target: PUM1 PUF domain R3-TRA (Homo sapiens, UniProt Q14671 828-1176, C935T;Q939A)
# In short: as §1
# [3] = target: PUM1 PUF domain R3-AWG (Homo sapiens, UniProt Q14671 828-1176, C935A;R936W;Q939G)
# In short: as §1
# [4] = target: PUM1 PUF domain R8-RFC (Homo sapiens, UniProt Q14671 828-1176, N1122R;Y1123F;Q1126C)
# In short: as §1
# [5] = target: PUM1 PUF domain R1-KYI (Homo sapiens, UniProt Q14671 828-1176, S863K;R864Y;Q867I)
# In short: as §1
# [6] = target: PUM1 PUF domain R8-NFV (Homo sapiens, UniProt Q14671 828-1176, Y1123F;Q1126V)
# In short: as §1
# [7] = target: PUM1 PUF domain R4-GRG (Homo sapiens, UniProt Q14671 828-1176, N971G;H972R;Q975G)
# In short: as §1
# [8] = target: T1, PUM1 PUF domain R6-GRQ (Homo sapiens, UniProt Q14671 828-1176, N1043G;Y1044R)
# T1 sequence: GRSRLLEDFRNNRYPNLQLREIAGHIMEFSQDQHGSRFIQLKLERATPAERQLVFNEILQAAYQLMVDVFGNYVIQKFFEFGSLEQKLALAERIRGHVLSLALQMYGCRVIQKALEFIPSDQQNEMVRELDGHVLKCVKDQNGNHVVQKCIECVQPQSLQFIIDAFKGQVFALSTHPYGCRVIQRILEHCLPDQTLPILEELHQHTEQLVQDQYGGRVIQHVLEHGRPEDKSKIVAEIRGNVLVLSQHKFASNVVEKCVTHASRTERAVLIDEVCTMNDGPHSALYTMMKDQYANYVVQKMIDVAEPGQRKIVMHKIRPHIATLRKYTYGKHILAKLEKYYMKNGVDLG
# In short: as §1
# [9] = target: PUM1 PUF domain R7-LNA (Homo sapiens, UniProt Q14671 828-1176, S1079L;E1083A)
# In short: as §1
# [10] = target: PUM1 PUF domain R7-GGR (Homo sapiens, UniProt Q14671 828-1176, S1079G;N1080G;E1083R)
# In short: as §1
sequence,measurement,setting,value
GGCUAGAACUAGUGGAUCCCCCGGCGCCCGGCGGCUCGAGCCCGGGUAAGUGUAAGUAGUCUGCAUGCCGCCGGGCGCCAUGCCUGCAGGUCGACUCUAGAAAACAUG,binding signal,[1],2.38 log2 enrichment (interaction score)
same,binding signal,[2],0.89 log2 enrichment (interaction score)
same,binding signal,[3],0.66 log2 enrichment (interaction score)
GGCUAGAACUAGUGGAUCCCCCGGCGCCCGGCGGCUCGAGCCCGGGUAAGCGUAAAUAGUCUGCAUGCCGCCGGGCGCCAUGCCUGCAGGUCGACUCUAGAAAACAUG,binding signal,[4],5.87 log2 enrichment (interaction score)
GGCUAGAACUAGUGGAUCCCCCGGCGCCCGGCGGCUCGAGCCCGGGUAAGUGUAAAUCGUCUGCAUGCCGCCGGGCGCCAUGCCUGCAGGUCGACUCUAGAAAACAUG,binding signal,[5],4.65 log2 enrichment (interaction score)
GGCUAGAACUAGUGGAUCCCCCGGCGCCCGGCGGCUCGAGCCCGGGUAAGUGUAAAUAGUCUGCAUGCCGCCGGGCGCCAUGCCUGCAGGUCGACUCUAGAAAACAUG,binding signal,[1],4.24 log2 enrichment (interaction score)
same,binding signal,[6],3.02 log2 enrichment (interaction score)
same,binding signal,[2],3.6 log2 enrichment (interaction score)
same,binding signal,[3],3.6 log2 enrichment (interaction score)
same,binding signal,[7],5.19 log2 enrichment (interaction score)
same,binding signal,[4],4.53 log2 enrichment (interaction score)
same,binding signal,[8],3.49 log2 enrichment (interaction score)
GGCUAGAACUAGUGGAUCCCCCGGCGCCCGGCGGCUCGAGCCCGGGUAAGUGUACAUAGUCUGCAUGCCGCCGGGCGCCAUGCCUGCAGGUCGACUCUAGAAAACAUG,binding signal,[7],0.59 log2 enrichment (interaction score)
GGCUAGAACUAGUGGAUCCCCCGGCGCCCGGCGGCUCGAGCCCGGGUAAGUUUAAAUAGUCUGCAUGCCGCCGGGCGCCAUGCCUGCAGGUCGACUCUAGAAAACAUG,binding signal,[9],4.5 log2 enrichment (interaction score)
same,binding signal,[10],3.28 log2 enrichment (interaction score)
GGCUAGAACUAGUGGAUCCCCCGGCGCCCGGCGGCUCGAGCCCGGGUAAGUGUAUAUAGUCUGCAUGCCGCCGGGCGCCAUGCCUGCAGGUCGACUCUAGAAAACAUG,binding signal,[7],2.09 log2 enrichment (interaction score)
GGCUAGAACUAGUGGAUCCCCCGGCGCCCGGCGGCUCGAGCCCGGGUAAGUGUAAUUAGUCUGCAUGCCGCCGGGCGCCAUGCCUGCAGGUCGACUCUAGAAAACAUG,binding signal,[1],2.22 log2 enrichment (interaction score)
same,binding signal,[2],0.43 log2 enrichment (interaction score)
same,binding signal,[3],0.35 log2 enrichment (interaction score)
